# Screens: PubChem BioAssay, National Center for Advancing Translational Sciences (NCATS)
# VDR inhibitor: vitamin D3 receptor (human) inhibition | P11473 | VDR-SRC2-3 peptide fluorescence polarization, 2 h | Potency, µM, without a hit: max response, negative = inhibition, actives largely listed as inhibitors | 400,000 compounds, 0.93% hits | AID 504847; note: % is set by controls: 0 for no effect and ±100 for the full control effect
#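 Signal is fluorescence polarization, reporting how far test compounds block the interaction of VDR with the SRC2-3 coregulator peptide after a 2 h room-temperature incubation.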
# HP1b chromo inh: inhibitors of HP1-beta chromodomain binding to methylated histone tails | P83916 | AlphaScreen HP1-beta / biotin-H3K9me3 peptide binding | 390,000 compounds, 0.56% hits | Potency, µM (top dose mostly 114 µM), for the others: at the highest dose activity change, negative = inhibition, most hits filed as inhibitors; note: nearly all actives have a fitted effect of over 70% in size
#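 HP1-beta protein (50 nM final) preincubated 30 min at room temperature with biotinylated H3(1-18)K9me3 peptide (50 nM) in PBS pH 7.4, 0.01% Tween-20, then compound added for 30 min. AlphaScreen streptavidin donor/nickel chelate acceptor beads (10 ug/mL final), 30 min dark, luminescence read.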
# JMJD2A Tudor: blocks the human JMJD2A Tudor domain; 390,000 compounds, 4.4% hits; Potency, µM (highest dose often 114 µM), without a hit: top-dose activity change, negative = inhibition, usual class: inhibitors; AlphaScreen JMJD2A-Tudor / H3K4me3 peptide binding; O75164; note: % is set by controls: 0 for no effect and ±100 for the full control effect; nearly all actives have a fitted effect of over 50% in size
# G9a inh: blocks human histone lysine methyltransferase G9a; Q96KQ7; AID 504332; 350,000 compounds, 8.8% hits; Potency, µM (top dose mostly 102 µM), for the others: at the top dose activity, negative = inhibition, actives largely listed as inhibitors; G9a H3K9 monomethylation, AlphaScreen, 2 h; note: % is set by controls: 0 for no effect and ±100 for the full control effect; nearly all actives have a fitted effect of over 75% in size
#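 G9a (20 nM) preincubated 15 min RT with compounds, then 500 nM biotinylated H3K9 peptide and 20 uM SAM added; 2 h RT reaction. Monomethyl-H3K9 product detected by AlphaScreen with anti-H3K9me1 antibody, streptavidin donor and anti-rabbit IgG acceptor beads.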
# PLK1 PBD block: PLK1 (human) polo-box domain binding inhibition. Plk1 PBD binding of FITC phosphopeptide, fluorescence polarization. P53350. Potency, µM, for inactives: max response, negative = inhibition, actives largely listed as inhibitors. 360,000 compounds, 2.8% hits; note: series mostly up to about 57 µM; % is set by controls: 0 for no effect and ±100 for the full control effect; nearly all actives have a fitted effect of over 65% in size
# BAZ2B inh: inhibitors of human BAZ2B bromodomain; AlphaScreen BAZ2B-H3K14Ac peptide displacement; 360,000 compounds, 4.4% hits; Potency, µM (titrated, usually from 114 µM), without a hit: at the highest dose activity change, negative = inhibition, usual class: inhibitors; note: % is set by controls: 0 for no effect and ±100 for the full control effect; nearly all actives have a fitted effect of over 60% in size
#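 Inhibition is scored as reduced AlphaScreen emission. The BAZ2B/b-H3(5-23)K14Ac complex (50 nM each) in PBS pH 7.4, 0.01% Tween-20 meets compound (up to 110 uM) for 30 min at RT before bead addition.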
# Starred values were filed as active, the others as inactive; ? = inconclusive; . = not tested or not shown; ! = not active in a repeat; [ ] = remark or other dose. The list is not random: actives were taken first. Their share in the collection is about 11%. Calls come from the whole dose curve; as a rule, active = well fitted curve in the direction sought with a large enough effect; inconclusive = small, poorly fitted or top-dose-only effect, or another doubt; inactive = no such curve, though single readings can be large; an effect the other way counts as inactive or inconclusive. Potency is the fitted concentration of half-maximal effect.
SMILES,VDR inhibitor,HP1b chromo inh,JMJD2A Tudor,G9a inh,PLK1 PBD block,BAZ2B inh
CS(=O)(=O)Cc1cc(N2CCCC2)nc(-c2ccccc2)n1,2%,36%,-12%,2%,-11%,-4%
CCOc1ccc(OCC)c(NC(=O)C2CCN(S(=O)(=O)c3ccc4c(c3)CC(C)N4C(C)=O)CC2)c1 (configuration not stated),-7%,-4%,?,-3%[59 µM],30µM*,-8%
CN1CCN(CCCNC(=O)c2ccc(Cn3c(=S)[nH]c4ccc(Br)cc4c3=O)cc2)CC1,-5%,9%,?,32µM*,-20%,?
COc1cccc(NC(=O)CN(C)C(=O)c2cc(-c3ccco3)nc3ccccc23)c1,-13%,?,18µM*,50µM*,-19%,79µM*
CCN1CCN(c2ccc(S(=O)(=O)N(CC)CC)cc2[N+](=O)[O-])CC1,0%,-2%,-12%,?,-7%,-8%
O=C(c1cc(-c2cccnc2)nc2ccccc12)N1CCN(S(=O)(=O)c2ccc(Cl)s2)CC1,-8%,15%,-18%,.,1%,.
Cc1cc(C)cc(OCC(=O)N2N=C(C(F)(F)F)CC2(O)C(C)(C)C)c1 (configuration not stated),2%,10%,-9%[57.1 µM],1.6µM*,-11%,-3%
COc1ccc(CCNC(=O)c2c(O)c3c([nH]c2=O)CCCC3)cc1,-5%,8%,-7%,17%[59 µM],-6%,-27%
COc1ccc(C)cc1NC(=O)c1nc2nc(C)cc(C)n2n1,-1%,26%,3%,.,5%,.
O=C(CCN1CCN(Cc2ccccc2)CC1)NNC(=O)c1ccc(Cl)c(Cl)c1,.,.,.,.,-4%,.
O=C(N/N=C/c1ccc(-c2ccccc2[N+](=O)[O-])o1)[C@H]1C[C@@H]1c1ccccc1,?,-35%,?,8.9µM*,-24%,?
COc1ccc(C2=NOC3(CC(=O)N(c4ccc(F)cc4)C3=O)C2)c(OC)c1 (configuration not stated),14%,6%,-27%,50µM*,-10%,-29%
C[C@H]1CNC(=O)c2c(C(=O)N[C@@H](Cc3c[nH]c4ccccc34)C(=O)OC(C)(C)C)ncn21,.,.,.,.,-5%,.
C=Cc1c(C)c2cc3[nH]c(cc4nc(cc5nc(cc1[nH]2)C(C)=C5CCC(=O)O)C(CCC(=O)O)=C4C)c(C)c3C=C,14µM*,193%,20µM*,5%[59 µM],13µM*,40µM*
COc1ccc(NS(=O)(=O)c2cnc(N)nc2)cc1Cl,-9%,31%[57 µM],50µM*,-31%[59 µM],.,-3%
Cn1cccc1CC(=O)N/N=C\c1c2ccccc2cc2ccccc12,-14%,-12%,?,-1%[0.0925 µM],-6%,-10%
O=C(c1cnn(-c2cccc(F)c2)c1-n1cccc1)N1CCN(c2ccccc2F)CC1,11%,29%,-19%,-5%[59 µM],.,-17%
O=C(Nc1nncs1)c1cc(-c2ccncc2)nc2ccc(Cl)cc12,1%,33%,-2%,50µM*,?,-5%
CCC(C)(C)NC(=O)c1cc([N+](=O)[O-])ccc1N1CCOCC1,-9%,2%,-7%,27%[59 µM],-11%,-2%
COc1ccc(-c2nc(SCC(=O)Nc3ccc4c(c3)OCO4)c(-c3ccc(OC)cc3)[nH]2)cc1,4%,-16%,?,13µM*,.,79µM*
c1ccc2sc(N3CCN(Cc4nnnn4CC4CCCO4)CC3)nc2c1 (configuration not stated),-5%,26%,-12%,28µM*,-7%,.
CCc1ccc(NC(=O)CSc2nccn2-c2ccc(F)cc2)cc1,8%,-15%[57 µM],?,60%[59 µM],.,16%
Cc1nc(CSc2nsc(/C=C/N(C)C)c2C#N)cs1,?,?,?,20µM*,-9%,40µM*
COc1ccc(NS(=O)(=O)c2c(F)cc(F)c(Cl)c2F)cc1S(=O)(=O)N1CCCCC1,10%,12%,-22%,-8%[59 µM],-3%,-18%
Cn1c(N)nc2nc[nH]c2c1=S,-8%,46%,40µM*,.,-6%,.
SMILES,VDR inhibitor,HP1b chromo inh,JMJD2A Tudor,G9a inh,PLK1 PBD block,BAZ2B inh
O=S(=O)(c1cccc(-c2cn3cccnc3n2)c1)N1CCCCCC1,3%,51%,-9%,?,-16%,.
CCOc1cc(/C=N/Nc2ccc(C(=O)O)cc2)ccc1OC(=O)c1ccccc1C,12%,7%,?,35µM*,?,?
O=C(CSc1nnc(-c2cccs2)n1C1CC1)NC1CCS(=O)(=O)C1 (configuration not stated),-4%,19%,-14%,?,-5%,-3%
CCOC(=O)c1c(CSc2ccccc2)n(C)c2cc(Br)c(OCC(O)CNC(CO)(CO)CO)cc12 (configuration not stated),32%,56µM*,?,40µM*,-4%,?
CCOc1cc(C(=O)NC(=S)Nc2ccc(Cl)c(C(=O)O)c2)cc(OCC)c1OCC,11%,-4%,?,40µM*,?,-26%
Cc1nnc(NC2CCCCC2)[nH]c1=O,12%,35%,5%,-8%[59 µM],1%,6%
COc1cc(/C=N/NS(=O)(=O)c2ccc3ccccc3c2)ccc1OCc1ccc(C(=O)O)cc1,9%,22%,-20%,50µM*,-12%,-25%
COc1ccccc1NC(=O)CCC(=O)Nc1cc(OC)c(NC(=O)c2cccs2)cc1OC,?,-5%,79µM*,-8%,27µM*,1%
Cc1ccc(-c2nc(=Nc3ccccc3)sn2-c2ccccc2)cc1,-4%,-30%[57 µM],-24%[57.1 µM],.,.,.
CCn1c(=O)cc(OCC(=O)N2CCN(c3ccccc3OC)CC2)c2ccccc21,1%,31%,-12%,-32%[59 µM],.,-16%
O=C(Nc1c(C(=O)c2ccc(Cl)cc2)oc2ccccc12)c1cc(=O)c2ccccc2o1,12%,62%,-6%,20%[59 µM],.,24%
O=C1CC(c2ccccc2)n2nc(N3C(=O)CCC3=O)nc2N1 (configuration not stated),-9%,13%,2%,22%[2.33 µM],-4%,7%
CC(=O)NN1C(=O)/C(=C/c2ccc(Br)o2)SC1=S,-2%,50µM*,13%[11.4 µM],50µM*,11µM*,-37%
Cc1c(F)cccc1NC(=O)CCCCCC1NC(=O)NC1C (configuration not stated),-5%,?,0.89µM*,0.71µM*,-4%,1µM*
Cc1cc(C)c(-n2nnnc2SCC(=O)c2cc3ccccc3o2)c(C)c1,-1%,13%,-11%,-12%,-2%,-15%
Cc1cccc(N(Cc2ccccc2)C(=O)CN2C(=O)NC3(CCCC3)C2=O)c1,-8%,15%,-20%,-4%[12.7 µM],-16%,7%
